Experiment [1] in a line: Caspase-3/7 induction in HepG2 cells by small molecules, qHTS assay (AID 1346978). Further: nearly all actives have a fitted effect of over 15% in size. Further: potency means the concentration at half of the fitted maximal effect. Put shortly:
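Wild-type HepG2 cells (2,000/well) were settled 5 h at 37 C, 5% CO2, then exposed to compounds in DMSO for 17 h. Caspase-3/7 activity was read by luminescence 30 min after adding Caspase-Glo 3/7 reagent at room temperature.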
(In general: qHTS replaces the single test concentration by a dilution series.)

A short description of experiment [2]: Caspase-3/7 induction in CHO-K1 cells by small molecules, qHTS cell viability counter screen (AID 1346979). Further: nearly all actives have a fitted effect of over 35% in size. Further: potency means the concentration at half of the fitted maximal effect. Put shortly: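 Wild-type CHO-K1 cells (1,500/well) treated with compound after 5 h plating; after 16 h at 37C, viability read as CellTiter-Fluor fluorescence following 1 h reagent incubation, in the same wells as the caspase read.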
The nature of experiment [3]: Caspase-3/7 induction in HepG2 cells by small molecules, qHTS cell viability counter screen (AID 1346981). Further: nearly all actives have a fitted effect of over 30% in size. Further: potency means the concentration at half of the fitted maximal effect. Put shortly: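 Fluorescence read-out of live-cell protease activity (CellTiter-Fluor) after 1 hr with reagent. This was measured in the same wells as the caspase-3/7 luminescence, on HepG2 cells exposed to DMSO-dissolved compounds for 16 hr at 37 C.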
In experiment [4] the target is Nuclear receptor subfamily 1 group I member 2 (Homo sapiens) (UniProt O75469). The experiment in a line: Human pregnane X receptor (PXR) small molecule agonists, qHTS assay (AID 1346982). Further: nearly all actives have a fitted effect of over 35% in size. Further: potency means the concentration at half of the fitted maximal effect. Put shortly: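 HepG2 PXR-Luc reporter line, 5% charcoal-stripped FBS; 5 hr pre-incubation, compound (DMSO) 24 hr at 37 C/5% CO2; ONE-Glo 30 min RT; luminescence read-out.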
The target in experiment [5] is Cytochrome P450 2D6 (Homo sapiens) (UniProt P10635). The experiment in a line: Cytochrome P450 Family 2 Subfamily D Member 6 (CYP2D6) small molecule antagonists: luciferase reporter qHTS assay (AID 1671196). Further: nearly all actives have a fitted effect of over 50% in size. Further: potency means the concentration at half of the fitted maximal effect. The method in brief:
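Luminogenic proluciferin substrate, CYP2D6 enzyme; 10 min RT preincubation with compound, NADPH regeneration system added, 1 h RT. Stop/detection reagent, 20 min RT, luminescence read (RLU). Signal proportional to CYP activity.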
On the technique in general: Reporter assays use an easily measured gene product as a stand-in for the process of interest.

The target in experiment [6] is Cytochrome P450 2C19 (Homo sapiens) (UniProt P33261). The experiment in a line: Cytochrome P450 Family 2 Subfamily C Member 19 (CYP2C19) small molecule antagonists: luciferase reporter qHTS assay (AID 1671197). Further: nearly all actives have a fitted effect of over 65% in size. Further: potency means the concentration at half of the fitted maximal effect. Put shortly:
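Compounds were tested on CYP2C19 activity via proluciferin conversion to luciferin. The 37C, 1 h reaction followed NADPH addition; detection reagent stopped it.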

Experiment [7] has as its target Cytochrome P450 2C9 (Homo sapiens) (UniProt P11712). The experiment in a line: Cytochrome P450 Family 2 Subfamily C Member 9 (CYP2C9) small molecule antagonists: luciferase reporter qHTS assay (AID 1671198). Further: nearly all actives have a fitted effect of over 50% in size. Further: potency means the concentration at half of the fitted maximal effect. The method in brief:
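CYP2C9 activity was measured with a P450-Glo proluciferin substrate. Enzyme–substrate mix was held with compound for 10 min at room temperature, then NADPH regeneration solution was added for 1 h at 37C. Luciferin product was read as luminescence.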

For experiment [8], the target named is Cytochrome P450 1A2 (Homo sapiens) (UniProt P05177). The experiment in a line: Cytochrome P450 Family 1 Subfamily A Member 2 (CYP1A2) small molecule antagonists: luciferase reporter qHTS assay (AID 1671199). Further: nearly all actives have a fitted effect of over 50% in size. Further: potency means the concentration at half of the fitted maximal effect. Put shortly:
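Luminescence readout (relative luminescence units) after luciferin detection reagent, 20 min RT. Preceded by 1 h room-temperature CYP1A2 reaction with NADPH regeneration solution following 10 min compound preincubation with enzyme and proluciferin substrate. Furafylline positive control.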

Experiment [9] has as its target Voltage-gated inwardly rectifying potassium channel KCNH2 (Homo sapiens) (UniProt Q12809). The experiment in a line: Human Ether-a-go-go-Related Gene (hERG) channel small molecule antagonists: fluorescence cell-based qHTS assay (AID 1671200). Further: nearly all actives have a fitted effect of over 50% in size. Further: potency means the concentration at half of the fitted maximal effect. The method in brief:
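hERG-U2OS cells plated overnight at 37 C, loaded with FluxOR II dye 1 h at RT in dark; after 10 min, thallium stimulus added. Fluorescence (480/540 nm) read kinetically for 2 min at 1 s intervals.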
In general terms: hERG is a cardiac potassium channel; its block is linked to QT prolongation.

The target in experiment [10] is Cytochrome P450 3A4 (Homo sapiens) (UniProt P08684). The experiment in a line: Cytochrome P450 Family 3 Subfamily A Member 4 (CYP3A4) small molecule antagonists: luciferase reporter qHTS assay (AID 1671201). Further: nearly all actives have a fitted effect of over 50% in size. Further: potency means the concentration at half of the fitted maximal effect. The method in brief:
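P450-Glo CYP3A4 luminescent assay: compounds preincubated 10 min at room temperature with enzyme and proluciferin substrate, NADPH regeneration added, 1 h room-temperature reaction, stopped with luciferin detection reagent; luminescence read after 20 min. Ketoconazole positive control.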

The target in experiment [11] is Nuclear receptor subfamily 1 group I member 2 (Rattus norvegicus) (UniProt Q9R1A7). The experiment in a line: Rat pregnane X receptor (rPXR) activation by small molecules, qHTS assay (AID 1346983). Further: nearly all actives have a fitted effect of over 20% in size. The conditions noted are these: rPXR luciferase reporter cells, One-Glo luminescence, 24 h; stronger effect = higher value. The method in brief: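 Cell-based rPXR luciferase reporter assay, 2,000 cells per well, rested 5hr at 37 C before compound addition in DMSO, then 24 hr at 37 C. One-Glo reagent was added and luminescence read after 30 min at room temperature.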

SMILES strings stand for the structures. “And” between values parts separate entries of the source, which are not always exact repeats. Equal values may be shown once. Inconclusive results are not listed. A structure can be active in one record and inactive in another. The source made the active and inactive calls. The call rests on the fitted dose curve; in most records, active means well fitted curve in the direction sought with a large enough effect in the repeat runs; inconclusive means weak or mixed curves; inactive means no such curve, though single readings can be large; an effect the other way counts as inactive or inconclusive.
On the % scale 0 is the no-effect control and ±100 the full control effect.

Sequence of Voltage-gated inwardly rectifying potassium channel KCNH2 (Homo sapiens) (Q12809 whole entry, looked up): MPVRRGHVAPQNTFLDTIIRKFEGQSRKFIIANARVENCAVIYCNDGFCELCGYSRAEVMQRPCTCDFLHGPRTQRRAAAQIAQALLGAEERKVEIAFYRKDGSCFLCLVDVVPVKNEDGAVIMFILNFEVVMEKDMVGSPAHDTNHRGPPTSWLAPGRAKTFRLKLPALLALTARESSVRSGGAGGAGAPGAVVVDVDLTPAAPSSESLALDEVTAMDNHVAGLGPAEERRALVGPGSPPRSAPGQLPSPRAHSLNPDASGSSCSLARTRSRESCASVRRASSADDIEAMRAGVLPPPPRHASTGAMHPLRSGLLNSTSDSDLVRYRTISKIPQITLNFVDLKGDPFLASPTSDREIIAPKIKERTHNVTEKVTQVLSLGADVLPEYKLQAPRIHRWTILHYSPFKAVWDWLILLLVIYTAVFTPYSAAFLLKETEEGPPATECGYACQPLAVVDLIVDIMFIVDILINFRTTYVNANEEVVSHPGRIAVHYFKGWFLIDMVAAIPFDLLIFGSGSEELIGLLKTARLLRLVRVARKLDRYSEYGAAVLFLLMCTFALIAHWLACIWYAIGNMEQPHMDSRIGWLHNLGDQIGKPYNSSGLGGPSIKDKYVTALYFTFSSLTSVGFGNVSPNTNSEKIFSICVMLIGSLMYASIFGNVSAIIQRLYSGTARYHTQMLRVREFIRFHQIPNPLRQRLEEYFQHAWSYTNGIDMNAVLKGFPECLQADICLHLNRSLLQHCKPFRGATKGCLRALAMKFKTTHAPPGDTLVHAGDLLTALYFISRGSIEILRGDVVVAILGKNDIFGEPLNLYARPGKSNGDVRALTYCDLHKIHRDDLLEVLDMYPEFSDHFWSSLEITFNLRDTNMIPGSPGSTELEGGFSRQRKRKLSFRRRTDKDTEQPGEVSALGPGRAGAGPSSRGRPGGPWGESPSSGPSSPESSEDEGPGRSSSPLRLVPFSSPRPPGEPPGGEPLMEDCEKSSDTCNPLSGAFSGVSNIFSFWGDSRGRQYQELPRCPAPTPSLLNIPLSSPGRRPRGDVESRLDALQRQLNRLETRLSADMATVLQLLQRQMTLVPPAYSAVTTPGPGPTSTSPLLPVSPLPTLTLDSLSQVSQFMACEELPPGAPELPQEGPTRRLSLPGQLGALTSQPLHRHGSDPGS
Sequence of Cytochrome P450 3A4 (Homo sapiens) (P08684 whole entry, looked up): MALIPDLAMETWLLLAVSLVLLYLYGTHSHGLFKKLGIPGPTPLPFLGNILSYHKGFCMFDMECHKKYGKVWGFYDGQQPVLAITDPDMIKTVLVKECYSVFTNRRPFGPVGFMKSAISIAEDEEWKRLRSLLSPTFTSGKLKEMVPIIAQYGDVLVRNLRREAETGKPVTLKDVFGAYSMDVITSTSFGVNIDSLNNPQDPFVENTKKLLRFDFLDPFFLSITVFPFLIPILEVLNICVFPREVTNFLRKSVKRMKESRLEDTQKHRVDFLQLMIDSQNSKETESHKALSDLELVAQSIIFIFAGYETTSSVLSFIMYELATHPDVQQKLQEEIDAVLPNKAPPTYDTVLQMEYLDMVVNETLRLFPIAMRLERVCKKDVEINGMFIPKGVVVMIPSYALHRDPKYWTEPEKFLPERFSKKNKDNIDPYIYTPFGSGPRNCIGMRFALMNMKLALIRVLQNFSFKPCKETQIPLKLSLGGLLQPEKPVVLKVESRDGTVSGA
Sequence of Cytochrome P450 2C19 (Homo sapiens) (P33261 whole entry, looked up): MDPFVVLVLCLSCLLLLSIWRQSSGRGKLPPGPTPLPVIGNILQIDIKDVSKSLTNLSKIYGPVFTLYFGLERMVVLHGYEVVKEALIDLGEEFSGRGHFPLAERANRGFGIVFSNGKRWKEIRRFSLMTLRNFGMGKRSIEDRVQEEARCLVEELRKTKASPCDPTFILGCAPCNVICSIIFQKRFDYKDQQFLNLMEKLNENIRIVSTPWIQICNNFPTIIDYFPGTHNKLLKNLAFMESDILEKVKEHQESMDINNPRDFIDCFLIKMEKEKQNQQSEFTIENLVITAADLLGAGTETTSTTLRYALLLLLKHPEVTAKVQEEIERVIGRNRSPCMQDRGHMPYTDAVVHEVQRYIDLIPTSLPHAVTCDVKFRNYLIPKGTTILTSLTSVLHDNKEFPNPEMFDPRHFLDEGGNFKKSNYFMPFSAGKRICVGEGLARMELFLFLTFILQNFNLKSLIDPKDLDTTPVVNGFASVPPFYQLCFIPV
Sequence of Cytochrome P450 1A2 (Homo sapiens) (P05177 whole entry, looked up): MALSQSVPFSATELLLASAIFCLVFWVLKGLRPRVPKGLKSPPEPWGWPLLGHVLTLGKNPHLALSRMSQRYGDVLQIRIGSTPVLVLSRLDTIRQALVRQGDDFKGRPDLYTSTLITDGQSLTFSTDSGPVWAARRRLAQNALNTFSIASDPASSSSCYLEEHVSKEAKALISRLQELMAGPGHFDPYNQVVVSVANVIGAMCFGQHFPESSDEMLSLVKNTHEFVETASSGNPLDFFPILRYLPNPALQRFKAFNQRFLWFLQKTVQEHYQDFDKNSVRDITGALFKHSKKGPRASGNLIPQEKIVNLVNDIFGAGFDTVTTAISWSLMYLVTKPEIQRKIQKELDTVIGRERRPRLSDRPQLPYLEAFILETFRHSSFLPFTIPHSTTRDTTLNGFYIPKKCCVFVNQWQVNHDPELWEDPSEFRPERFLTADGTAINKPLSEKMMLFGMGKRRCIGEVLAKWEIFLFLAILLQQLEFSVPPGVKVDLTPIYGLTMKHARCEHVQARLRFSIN
Sequence of Cytochrome P450 2D6 (Homo sapiens) (P10635 whole entry, looked up): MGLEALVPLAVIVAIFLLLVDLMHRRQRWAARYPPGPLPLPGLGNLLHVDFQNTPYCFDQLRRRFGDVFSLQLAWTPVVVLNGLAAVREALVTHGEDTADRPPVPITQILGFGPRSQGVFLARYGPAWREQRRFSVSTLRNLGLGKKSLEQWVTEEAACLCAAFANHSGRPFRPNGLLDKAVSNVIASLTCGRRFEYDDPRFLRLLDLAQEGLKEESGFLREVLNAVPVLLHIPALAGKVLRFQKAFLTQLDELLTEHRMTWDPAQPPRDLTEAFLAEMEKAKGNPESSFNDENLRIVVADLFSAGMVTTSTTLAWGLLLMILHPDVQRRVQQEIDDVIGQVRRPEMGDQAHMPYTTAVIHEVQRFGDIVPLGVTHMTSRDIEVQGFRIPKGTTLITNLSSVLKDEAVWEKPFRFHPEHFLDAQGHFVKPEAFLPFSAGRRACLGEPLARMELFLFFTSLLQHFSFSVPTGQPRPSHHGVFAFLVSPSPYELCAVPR
Sequence of Nuclear receptor subfamily 1 group I member 2 (Homo sapiens) (O75469 whole entry, looked up): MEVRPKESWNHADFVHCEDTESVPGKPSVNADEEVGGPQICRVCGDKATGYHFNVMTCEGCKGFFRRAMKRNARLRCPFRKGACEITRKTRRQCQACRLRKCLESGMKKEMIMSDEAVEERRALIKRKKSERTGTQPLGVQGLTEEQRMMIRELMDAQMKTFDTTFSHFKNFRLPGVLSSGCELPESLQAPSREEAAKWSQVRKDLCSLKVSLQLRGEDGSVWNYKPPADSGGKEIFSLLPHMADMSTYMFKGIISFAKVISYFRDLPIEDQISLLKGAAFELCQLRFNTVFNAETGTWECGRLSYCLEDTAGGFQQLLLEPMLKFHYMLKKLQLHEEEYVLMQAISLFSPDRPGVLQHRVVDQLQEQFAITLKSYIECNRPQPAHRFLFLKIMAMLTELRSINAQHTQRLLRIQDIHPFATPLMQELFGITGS
Sequence of Cytochrome P450 2C9 (Homo sapiens) (P11712 whole entry, looked up): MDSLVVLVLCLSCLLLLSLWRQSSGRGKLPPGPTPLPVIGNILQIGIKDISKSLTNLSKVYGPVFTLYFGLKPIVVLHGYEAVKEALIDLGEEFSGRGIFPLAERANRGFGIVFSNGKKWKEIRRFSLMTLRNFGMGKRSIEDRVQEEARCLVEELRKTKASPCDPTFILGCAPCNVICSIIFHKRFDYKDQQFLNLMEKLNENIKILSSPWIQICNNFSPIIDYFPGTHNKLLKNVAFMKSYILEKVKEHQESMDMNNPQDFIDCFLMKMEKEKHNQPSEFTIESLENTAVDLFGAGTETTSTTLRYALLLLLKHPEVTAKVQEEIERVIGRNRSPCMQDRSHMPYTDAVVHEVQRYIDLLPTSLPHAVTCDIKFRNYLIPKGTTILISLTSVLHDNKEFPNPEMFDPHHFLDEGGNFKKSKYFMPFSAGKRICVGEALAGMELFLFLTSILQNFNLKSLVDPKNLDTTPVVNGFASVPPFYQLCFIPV
Sequence of Nuclear receptor subfamily 1 group I member 2 (Rattus norvegicus) (Q9R1A7 whole entry, looked up): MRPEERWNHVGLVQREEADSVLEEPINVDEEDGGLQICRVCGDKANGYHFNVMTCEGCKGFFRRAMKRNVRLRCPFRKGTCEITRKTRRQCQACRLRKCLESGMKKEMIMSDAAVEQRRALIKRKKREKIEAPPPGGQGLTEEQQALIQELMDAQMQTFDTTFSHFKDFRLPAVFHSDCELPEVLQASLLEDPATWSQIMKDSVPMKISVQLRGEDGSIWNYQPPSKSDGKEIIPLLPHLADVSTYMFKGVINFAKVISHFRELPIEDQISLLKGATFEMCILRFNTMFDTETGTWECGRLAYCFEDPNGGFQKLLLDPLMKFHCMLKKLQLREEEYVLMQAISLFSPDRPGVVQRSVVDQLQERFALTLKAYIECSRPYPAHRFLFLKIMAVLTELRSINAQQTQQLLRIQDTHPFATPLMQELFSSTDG

With `c1cc(C(c2ccc(OCC3CO3)cc2)C(c2ccc(OCC3CO3)cc2)c2ccc(OCC3CO3)cc2)ccc1OCC1CO1` (stereo not drawn), the Potency result in experiment [1], in [2], in experiment [3], in experiment [8], in experiment [9] and in [10] was “inactive” in each case. Moreover, the Potency is 40 µM (active) and 7.69 µM (active) in experiment [4]; 46.5 µM (active) and inactive in [5]; 104 µM (active) and 56.4 µM (active) in experiment [6]; 10.4 µM (active) and 22.4 µM (active) in [7].
In the case of `NC(N)=NC(=O)Cc1c(Cl)cccc1Cl`, the Potency result in experiment [1], in [2], in [3], in experiment [4], in [6] and in experiment [7] was “inactive” throughout. Moreover, the Potency result in [8] and in experiment [9] was “inactive” throughout.
Take `CCN(CC)CCOc1ccc(/C(=C(\Cl)c2ccccc2)c2ccccc2)cc1`: the Potency in [2] and in [3] was 55.6 µM (active) in each case.
As to `CC(C)(C)c1ccc(O)c(C(C)(C)C)c1`, the Potency in experiment [1] is 30.5 µM (active) and 54.5 µM (active); in experiment [2] it was 60.9 µM (active) and 54.5 µM (active); in experiment [5], 19.9 µM (active); in [6], 9.99 µM (active) and 17.8 µM (active); in [7], 12.6 µM (active) and 11.2 µM (active); in [8], 35.4 µM (active) and 56.4 µM (active). Besides, in experiment [10], the Potency is 35.6 µM (active). For the same molecule, the Potency entry in [4] was “inactive”.
For `Cc1cc(OCCOCC[N+](C)(C)Cc2ccccc2)ccc1C(C)(C)CC(C)(C)C`, the Potency in experiment [2] is 43 µM (active); in [3] it was 54.2 µM (active); in experiment [5], 17.7 µM (active) and 13.8 µM (active); in experiment [6], 39.7 µM (active); in [7], 62.9 µM (active); in [9], 688 nM (active) and 756 nM (active). In addition, the Potency entry in experiment [4], in experiment [8] and in experiment [10] was “inactive” in each case.
Take `Cc1scc2c1N(C(=O)CN1CCN(C)CC1)c1ccccc1NC2=O`: the Potency result in experiment [1], in [2], in [3], in [4], in [5] and in experiment [6] was “inactive” in each case. Further, the Potency entry in experiment [7], in [8] and in experiment [9] was “inactive” each time.
Turning to `CCc1cc(C(C)(C)C)c(O)c(C(C)(C)C)c1`, the Potency entry in experiment [1], in [2], in experiment [3], in experiment [5], in [8] and in [9] was “inactive” throughout. Also, the Potency result in [10] is “inactive”. Besides, the Potency result in experiment [4] was “inactive and 34.4 µM (active)”; in [6] it was 71.7 µM (active) and inactive.
With `Cc1ccc(S(=O)(=O)Oc2ccc(N=Nc3ccc(-c4ccc(N=Nc5c(O)ccc6cc(S(=O)(=O)O)cc(S(=O)(=O)O)c56)c(C)c4)cc3C)cc2)cc1`, the Potency entry in experiment [1] and in [9] was “inactive” in each case. The Potency was 15.4 µM (active) and 10 µM (active) in experiment [2]; 19.4 µM (active) and 15.9 µM (active) in experiment [3]; 6.89 µM (active) and inactive in experiment [4]; 40.1 µM (active) and 26 µM (active) in [5]; 28.4 µM (active) and 51.9 µM (active) in experiment [6]; 35.7 µM (active) and 26 µM (active) in experiment [7]. In [8], the Potency is 56.6 µM (active) and 23.2 µM (active).
Turning to `CCOc1ccc2c(c1)C(C)=CC(C)(C)N2`, the Potency entry in experiment [1], in [3] and in experiment [9] was “inactive” each time. In addition, the Potency was 60.8 µM (active) and 54.5 µM (active) in [4]; 11.2 µM (active) and 10 µM (active) in [5]; 7.93 µM (active) and 5.64 µM (active) in experiment [7]; 39.7 µM (active) and 31.7 µM (active) in [8]; 12.6 µM (active) and 17.8 µM (active) in experiment [10].
Consider `Cc1cc(Cc2cc(C)cc(C(C)(C)C)c2O)c(O)c(C(C)(C)C)c1`, for which the Potency in experiment [1] is 61.4 µM (active); in experiment [2], 27.4 µM (active) and 54.5 µM (active); in [3] it was 61.4 µM (active) and 61.1 µM (active); in [6] it was 5.05 µM (active) and 5.03 µM (active); in experiment [7] it was 3.57 µM (active) and 3.56 µM (active); in experiment [8] it was 25.3 µM (active). Further, the Potency in experiment [9] was 39.1 µM (active); in experiment [10] it was 5.67 µM (active) and 8.94 µM (active). For the same molecule, the Potency result in [5] is “inactive”.
Consider `CC(=O)C1=C(C)[C@@H]2C[C@@]3(C1)[C@H](C)CC[C@H]3C2(C)C`, for which the Potency entry in [1], in experiment [2], in [3] and in experiment [5] was “inactive” each time. Also, the Potency in [6] was 93.5 µM (active) and 39.9 µM (active); in [9], 24.5 µM (active); in experiment [10], 25.2 µM (active).
Consider `CC(C)(c1ccccc1)c1ccc(Nc2ccc(C(C)(C)c3ccccc3)cc2)cc1`, for which the Potency result in [1], in [3], in [4], in experiment [5], in experiment [6] and in experiment [8] was “inactive” in each case. In addition, in experiment [9], the Potency entry is “inactive”. The Potency in experiment [7] was 3.55 µM (active) and 5.64 µM (active).
Take `BrC1CCC(Br)C(Br)CCC(Br)C(Br)CCC1Br` (stereo not drawn): the Potency entry in experiment [1], in [3], in [5] and in [8] was “inactive” in each case. Further, the Potency is 48.4 µM (active) in [2]; 1.26 µM (active) and 1.34 µM (active) in [6]; 10.7 µM (active) in [7]; 15.4 µM (active) in experiment [9]; 1.41 µM (active) and 1.51 µM (active) in experiment [10].
Take `CC1COc2c(N3CCN(C)CC3)c(F)cc3c(=O)c(C(=O)O)cn1c23` (stereo not drawn): the Potency entry in experiment [1], in experiment [2], in experiment [3], in [5], in experiment [6] and in experiment [7] was “inactive” in each case. Moreover, the Potency result in [8] and in experiment [9] was “inactive” each time. Further, the max activation in experiment [11] is -3.36% (inactive).
In the case of `CCC[C@H](N[C@@H](C)C(=O)N1[C@H](C(=O)O)C[C@@H]2CCCC[C@@H]21)C(=O)OCC`, the Potency entry in experiment [1], in experiment [2], in [3], in experiment [5], in experiment [6] and in experiment [7] was “inactive” each time. The Potency result in [9] and in experiment [10] was “inactive” in each case. Moreover, the Potency in [8] is 17.4 µM (active) and inactive.

The record behind these values is PubChem BioAssay (Tox21).
